Rows were chosen to be rich in hits. Some 6.7% of all compounds tested hit in one or more screens of this group.
C diff growth – inhibitors of Clostridium difficile growth | Clostridium difficile clinical isolate growth, OD600, 24 h; active compounds read low | growth activity, negative = inhibition, % at 16 µg/mL (by protocol) | 86,000 compounds, 0.25% hits;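 active means mean growth activity at or below -80% and every replicate also at or below -80%; inconclusive means mean at or below -80% but some replicate above -80%; inactive means mean growth activity above -80%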;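 further: 0% = DMSO wells and -100% = levofloxacin 16 µg/mL wells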
Pf Dd2 growth – P. falciparum Dd2 growth inhibition; SYBR Green, 72 h; active compounds read low; activity change, % at 10 µM; 94,000 compounds, 2.3% hits; in the data active means activity change below about -80%; inconclusive means no clear call, values can overlap the other calls
T cruzi growth-1 – T. cruzi proliferation inhibition. 77,000 compounds, 5.9% hits. T. cruzi beta-gal in NIH3T3, GalScreen luminescence, 90 h. inhibition, % at 8.34 µM;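 active means mean inhibition above about 93%, with at least 55% of replicates each passing it, limit read from the data, passing the limit was not always enough; inconclusive means only one of those two conditions holds; inactive means neither condition holds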
T cruzi growth-2 – Trypanosoma cruzi proliferation inhibition | shares compounds with T cruzi growth-1 | T. cruzi beta-gal in NIH3T3, GalScreen luminescence, 90 h | inhibition, % at 8.35 µM | 5,600 compounds, 72% hits | AID 651739;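 active means mean replicate inhibition above about 95% and at least 55% of replicates individually reaching it, limit read from the data; inconclusive means only one of the two criteria is met; inactive means neither criterion is met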
T cruzi growth-3 – inhibitors of T. cruzi proliferation; shares compounds with T cruzi growth-1; T. cruzi beta-gal in NIH3T3, GalScreen luminescence, 90 h; inhibition, % at 2.09 µM; 5,600 compounds, 21% hits; AID 651740;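 active means mean inhibition above about 95%, with at least 55% of replicates also reaching it, limit read from the data; inconclusive means meets just one of the two conditions; inactive means meets neither condition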;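 further: plate controls were neutral control median for no effect and positive control median for full effect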
3T3 cytotox – NIH/3T3 (mouse) viability loss | 5,600 compounds, 14% hits | shares compounds with T cruzi growth-1 | cytotoxicity (signal decrease), % at 8.35 µM | NIH/3T3 viability, CellTiter-Glo ATP luminescence, 90 h;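 active means mean signal decrease across replicates above about 35% based on untreated-well scatter, with enough replicates individually passing, limit read from the data; inconclusive means no rule stated though some were filed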;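 further: 0% = median of neutral control wells and 100% = median of positive control wells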
NIH3T3 tox 2 – cytotoxicity in mouse NIH/3T3 fibroblasts. shares compounds with T cruzi growth-1. NIH/3T3 viability, CellTiter-Glo ATP luminescence, 90 h. inhibition, % at 24.9 µM. 5,600 compounds, 56% hits. AID 651744;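 active means mean loss of cell viability signal at or above a set limit, and enough replicates individually reaching it; inconclusive means meets only the mean limit or only the replicate share; inactive means meets neither condition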;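 further: 0% = median of neutral control wells and 100% = median of positive control wells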
* hit, by the source's call; ? = inconclusive; nt = no result shown.

SMILES | C diff growth | Pf Dd2 growth | T cruzi growth-1 | T cruzi growth-2 | T cruzi growth-3 | 3T3 cytotox | NIH3T3 tox 2
C[C@@H]1CN([C@H](C)CO)S(=O)(=O)c2ccc(C#CC3CCCC3)cc2O[C@H]1CN(C)Cc1cncnc1 | nt | -27 | nt | nt | nt | nt | nt
CCCNC(=O)N1[C@H](CO)[C@H](c2ccccc2)[C@@H]1CNC(=O)c1cccc(F)c1 | 4 | 1 | 98* | 86 | 33 | 0 | 37
COc1ccc(C#Cc2cnc3c(c2)C(=O)N([C@H](C)CO)C[C@H](C)[C@H](CN(C)Cc2cccc(C(F)(F)F)c2)O3)cc1OC | 27 | -69 | 127* | 107* | 95 | 26 | -19
C[C@@H]1CN([C@H](C)CO)C(=O)c2cc(C3=CCCC3)cnc2O[C@@H]1CN(C)C(=O)Nc1ccc(C(F)(F)F)cc1 | 21 | -4 | 111* | 107* | 84 | ? | 104*
CC(C)c1cn(CC[C@@H]2CC[C@H](NC(=O)C3CCCCC3)[C@H](CO)O2)nn1 | -2 | nt | nt | nt | nt | nt | nt
CC(C)NC(=O)Nc1ccc2c(c1)CC(=O)N([C@H](C)CO)C[C@H](C)[C@H](CN(C)S(=O)(=O)c1ccc(Cl)cc1)O2 | -3 | -14 | 102* | -52 | -24 | -30 | 9
C[C@H]1CCCCO[C@@H](CN(C)C(=O)Nc2ccc(C(F)(F)F)cc2)[C@@H](C)CN([C@@H](C)CO)C(=O)c2cc(NC(=O)Nc3ccc(C(F)(F)F)cc3)ccc2O1 | 2 | 8 | 126* | 109* | 111* | -7 | 6
C[C@@H]1CN([C@@H](C)CO)C(=O)c2cc(C3=CCCC3)cnc2O[C@@H]1CN(C)C(=O)Nc1cccc(F)c1 | 13 | 12 | nt | nt | nt | nt | nt
COCC(=O)N(C)C[C@H]1Oc2cc(-c3ccccc3F)ccc2S(=O)(=O)N([C@@H](C)CO)C[C@@H]1C | -7 | -66 | nt | nt | nt | nt | nt
COc1ccc(S(=O)(=O)N(C)C[C@@H]2Oc3ccc(NS(=O)(=O)c4ccc(C)cc4)cc3CC(=O)N([C@H](C)CO)C[C@@H]2C)cc1 | 10 | -69 | -8 | nt | nt | nt | nt
CCCNC(=O)[C@@H]1[C@@H](CO)[C@@H]2Cn3c(cccc3=O)[C@H]1N2S(=O)(=O)c1ccccc1F | -2 | nt | -23 | nt | nt | nt | nt
Cc1noc(C)c1NC(=O)N(C)C[C@H]1OCCCC[C@@H](C)Oc2ccc(NC(=O)c3ccncc3)cc2C(=O)N([C@H](C)CO)C[C@H]1C | 1 | 23 | 33 | nt | nt | nt | nt
O=S(=O)(c1ccc(F)cc1)N1C[C@@H]2[C@H](c3ccccc31)[C@@H](CO)N2Cc1ccc2c(c1)OCO2 | 4 | -27 | 77 | nt | nt | nt | nt
CCC(=O)N1CC[C@@H]2[C@H](CO)Nc3ccc(C#Cc4ccc(F)cc4)cc3[C@@H]21 | -10 | 12 | 106* | 105* | 74 | 18 | 50*
C[C@@H]1CN([C@H](C)CO)C(=O)c2cccc(NS(=O)(=O)c3ccc(F)cc3)c2O[C@@H]1CN(C)C | 4 | 10 | nt | nt | nt | nt | nt
C[C@H](CO)N1C[C@H](C)[C@@H](CN(C)Cc2ccncc2)Oc2ncc(C#Cc3ccccn3)cc2C1=O | 0 | -3 | ? | 108* | 47 | -14 | 7
C[C@H](CO)N1C[C@H](C)[C@@H](CN(C)Cc2cccc(C(=O)O)c2)Oc2cc(C3=CCCC3)ccc2S1(=O)=O | 0 | -8 | -41 | nt | nt | nt | nt
CCc1cnc(N2[C@H](C#N)[C@H](c3ccc(C#Cc4ccccc4F)cc3)[C@@H]2CO)s1 | 6 | -65 | 97* | 101* | 112* | -27 | -11
COc1ccc(CN(C)C[C@@H]2OCCCC[C@H](C)Oc3ccc(NC(=O)C4CCCCC4)cc3C(=O)N([C@H](C)CO)C[C@@H]2C)cc1 | 6 | -62 | 82 | nt | nt | nt | nt
CCCC(=O)Nc1ccc2c(c1)OC[C@H](C)N(Cc1ccc(-c3ccccn3)cc1)C[C@@H](C)[C@H](OC)CN(C)C2=O | 3 | -31 | 47 | nt | nt | nt | nt
C[C@H]1CN([C@@H](C)CO)C(=O)Cc2cc(NC(=O)Cc3cn(C)c4ccccc34)ccc2O[C@H]1CN(C)Cc1ccc(C(F)(F)F)cc1 | 2 | -79 | 90 | nt | nt | nt | nt
Cc1ccc(S(=O)(=O)N(C)C[C@H]2OCCCC[C@@H](C)Oc3ccc(NS(=O)(=O)c4cccs4)cc3C(=O)N([C@@H](C)CO)C[C@H]2C)cc1 | nt | -49 | 103* | 112* | 63 | -10 | -18
C[C@H]1CN([C@@H](C)CO)S(=O)(=O)c2ccc(C#Cc3ccccn3)cc2O[C@H]1CN(C)Cc1ccc(F)cc1 | 3 | -59 | 116* | 103* | 76 | 3 | 37*
O=S(=O)(NCC[C@@H]1CC[C@@H](NS(=O)(=O)c2ccccc2Cl)[C@@H](CO)O1)c1ccc(F)cc1 | -3 | -12 | 10 | nt | nt | nt | nt
C[C@H](CO)N1C[C@H](C)[C@H](CN(C)Cc2ccccn2)Oc2ncc(C3=CCCC3)cc2C1=O | -2 | 14 | -174 | nt | nt | nt | nt
SMILES | C diff growth | Pf Dd2 growth | T cruzi growth-1 | T cruzi growth-2 | T cruzi growth-3 | 3T3 cytotox | NIH3T3 tox 2
CCC(=O)N[C@@H]1C=C[C@H](CC(=O)NCc2ccccc2F)O[C@H]1CO | nt | 7 | 16 | nt | nt | nt | nt
C[C@H](CO)N1C[C@H](C)[C@@H](CN(C)C(=O)C2CCCCC2)OCCCC[C@H](C)Oc2ccc(NC(=O)Nc3cccc4ccccc34)cc2C1=O | 0 | -6 | 119* | 88 | 49 | -12 | ?
CC(C)C#Cc1ccc([C@H]2[C@@H](CO)N(C(=O)c3ccccn3)[C@H]2C#N)cc1 | 2 | -45 | 97* | 98* | 80 | 15 | 16
CCNC(=O)C[C@H]1CC[C@@H](NS(=O)(=O)c2ccc(C)cc2)[C@@H](CO)O1 | -1 | 6 | 11 | nt | nt | nt | nt
COc1ccc(CN(C)C[C@@H]2OCCCC[C@@H](C)Oc3ccc(NS(=O)(=O)c4c(C)noc4C)cc3C(=O)N([C@H](C)CO)C[C@H]2C)cc1 | -6 | -54 | 46 | nt | nt | nt | nt
C[C@@H]1CCCCO[C@H](CN(C)S(=O)(=O)c2cccs2)[C@H](C)CN([C@H](C)CO)C(=O)c2cc(NC(=O)NC3CCCCC3)ccc2O1 | 0 | -78 | 81 | nt | nt | nt | nt
N#Cc1cccc(-c2ccc([C@H]3[C@@H](CO)N4CCCCN(C(=O)Nc5ccccc5)C[C@@H]34)cc2)c1 | 7 | 22 | 111* | 108* | 71 | 21 | 16
COCC(=O)Nc1ccc2c(c1)C(=O)N(C)C[C@@H](OC)[C@H](C)CN(Cc1ccncc1)[C@H](C)CO2 | nt | 17 | -43 | nt | nt | nt | nt
CNC[C@@H]1Oc2c(NC(=O)Nc3ccc(OC)cc3)cccc2C(=O)N([C@H](C)CO)C[C@@H]1C | 2 | 22 | 23 | nt | nt | nt | nt
C[C@H](NC(=O)[C@H]1[C@H](CO)[C@H]2Cn3c(ccc(-c4ccncc4)c3=O)[C@@H]1N2C)c1ccccc1 | -5 | -6 | 14 | nt | nt | nt | nt
O=C([C@@H]1[C@@H](CO)[C@@H]2Cn3c(cccc3=O)[C@@H]2N1Cc1ccccc1Cl)N1CCOCC1 | 5 | 19 | -44 | nt | nt | nt | nt
